Measurements as given in the supplement of paper PMC10515830.
Counter-ions that a name gives are not always drawn.

What was measured:
Conditions in all cases: 10 µM; exposure time 6 h
[1] = tested on: Danio rerio larvae (5 dpf); assay: difference in excitability vs DMSO (percentage points); higher = more excitable than DMSO
Summary of the method: (§1)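 Wild-type zebrafish larvae at 5 dpf were kept in 96-well plates and exposed for 6 h to 100 µL egg water holding library compound at a final concentration of 10 µM. From 3 h into exposure, the plates were held at 28.5 ℃ and photographed every 6 s through a 3-h programme of moving lines and 100 ms, 400Hz tones. Each behaviour was scored by Z-LaP Tracker, a DeepLabCut model, and averaged over 48 larvae per compound. Every value gives the compound mean minus the vehicle control mean, in percentage points.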

[2] = tested on: Danio rerio larvae (5 dpf); assay: difference in startle response vs DMSO (percentage points); higher = stronger startle than DMSO
Summary of the method: as §1

[3] = tested on: Danio rerio larvae (5 dpf); assay: difference in activity during first hour vs DMSO (percentage points); higher = more activity than DMSO
Summary of the method: as §1

[4] = tested on: Danio rerio larvae (5 dpf); assay: difference in habituation to acoustic stimuli vs DMSO (percentage points); higher = more habituation than DMSO
Summary of the method: as §1

[5] = tested on: Danio rerio larvae (5 dpf); assay: difference in combined optomotor response to red, green and blue moving lines vs DMSO (percentage points); higher = stronger optomotor response than DMSO
Summary of the method: as §1

Structure (SMILES) | difference in excitability [1] | difference in startle response [2] | difference in activity during first hour [3] | difference in habituation to acoustic stimuli [4] | difference [5]
C=C1C[C@@H]2[C@H](CC[C@]3(C)C(=O)CC[C@@H]23)[C@@]2(C)C=CC(=O)C=C12 [Exemestane] | 14.1 | 0.844 | -8.29 | -0.126 | 3.59
CCN(C(C)=O)c1cccc(-c2ccnc3c(C#N)cnn23)c1 [Zaleplon] | -3.98 | -8.07 | 5.81 | -1.42 | -10.8
CC(C)C[C@H]1C(=O)N2CCC[C@H]2[C@]2(O)O[C@](NC(=O)[C@@H]3C[C@@H]4c5cccc6[nH]cc(c56)C[C@H]4N(C)C3)(C(C)C)C(=O)N12.CC(C)[C@@]1(NC(=O)[C@@H]2C[C@@H]3c4cccc5[nH]cc(c45)C[C@H]3N(C)C2)O[C@@]2(O)[C@@H]3CCCN3C(=O)[C@H](Cc3ccccc3)N2C1=O.CC(C)[C@H]1C(=O)N2CCC[C@H]2[C@]2(O)O[C@](NC(=O)[C@@H]3C[C@@H]4c5cccc6[nH]cc(c56)C[C@H]4N(C)C3)(C(C)C)C(=O)N12.CCC(C)[C@H]1C(=O)N2CCC[C@H]2[C@]2(O)O[C@](NC(=O)[C@@H]3C[C@@H]4c5cccc6[nH]cc(c56)C[C@H]4N(C)C3)(C(C)C)C(=O)N12 [Ergoloid (mesylates)] | 8.62 | 4.7 | -1.3 | 2.76 | -3.42
CC(C)C[C@H]1C(=O)N2CCC[C@H]2[C@]2(O)O[C@](NC(=O)[C@@H]3C=C4c5cccc6[nH]c(Br)c(c56)C[C@H]4N(C)C3)(C(C)C)C(=O)N12 [Bromocriptine (mesylate)] | 22.1 | -1.2 | 30.9 | -9.36 | -3.6
C[N+]1(C)CCCC(OC(=O)C(O)(c2ccccc2)c2ccccc2)C1 (stereo not given) [Mepenzolate (bromide)] | 0.196 | -4.42 | 2.16 | -0.492 | -1.25
O=C(O)CCCc1ccc(N(CCCl)CCCl)cc1 [Chlorambucil] | 12.6 | 1.74 | 5.75 | -1.6 | -10.5
O=c1[nH]c2ccccc2n1C1CCN(CCCC(c2ccc(F)cc2)c2ccc(F)cc2)CC1 [Pimozide] | -5.57 | 7.75 | -5.44 | -11 | -13.5
CC(=O)O[C@H]1C[C@@H]2CC[C@@H]3[C@H](CC[C@@]4(C)[C@H]3C[C@H]([N+]3(C)CCCCC3)[C@@H]4OC(C)=O)[C@@]2(C)C[C@@H]1[N+]1(C)CCCCC1 [Pancuronium (bromide hydrate)] | 15.9 | 4.02 | -3.48 | -0.432 | 5.41
COc1ccc(C(CN(C)C)C2(O)CCCCC2)cc1 (stereo not given) [Venlafaxine (hydrochloride)] | 16.6 | -10.3 | -21.1 | -5.65 | -7.48
O=C(O[C@H]1C[C@H]2CC[C@@H](C1)[N+]21CCCC1)C(O)(c1ccccc1)c1ccccc1 [Trospium (chloride)] | -11.2 | -0.27 | 1.73 | -0.832 | -4.92
CN1C[C@H](C(=O)N[C@]2(C)O[C@@]3(O)[C@@H]4CCCN4C(=O)[C@H](Cc4ccccc4)N3C2=O)C[C@@H]2c3cccc4[nH]cc(c34)C[C@H]21 [Dihydroergotamine (mesylate)] | 16.4 | 11.9 | -6.95 | -1.86 | 2.36
O=P1(N(CCCl)CCCl)NCCCO1 (stereo not given) [Cyclophosphamide (hydrate)] | -1.55 | -0.479 | 2.35 | -0.439 | 2.91
C[N@+]1(CC2CC2)CC[C@]23c4c5ccc(O)c4O[C@H]2C(=O)CC[C@@]3(O)[C@H]1C5 [Methylnaltrexone (bromide)] | 3.91 | -0.955 | 8.76 | 7.78 | -7.48
NCC1(CC(=O)O)CCCCC1 [Gabapentin] | -1.43 | 8.77 | 13.9 | 2.43 | 6.89
CC(NC(C)(C)C)C(=O)c1cccc(Cl)c1 (stereo not given) [Bupropion (hydrochloride)] | -1.99 | -4.01 | -3.52 | 2.84 | -2.98
CC(O)(CS(=O)(=O)c1ccc(F)cc1)C(=O)Nc1ccc(C#N)c(C(F)(F)F)c1 (stereo not given) [Bicalutamide] | -0.599 | 4.36 | 0.23 | 6.4 | 9.87
CC(N)Cc1ccc(O)cc1 (stereo not given) [4-hydroxy Amphetamine (hydrochloride)] | 2.21 | -1.49 | 5.37 | 0.612 | -2.78
C=CCN1CC[C@]23c4c5ccc(O)c4O[C@H]2[C@@H](OCCOCCOCCOCCOCCOCCOCCOC)CC[C@@]3(O)[C@H]1C5 [Naloxegol (oxalate)] | 3.05 | 1.93 | 7.65 | 5.19 | -4.82
CCOC(=O)CC(SP(=S)(OC)OC)C(=O)OCC (stereo not given) [Malathion] | 21.4 | 5.73 | -5.37 | 1.62 | 14.9
O=C1CC[C@@]2(O)[C@H]3Cc4ccc(O)c5c4[C@@]2(CCN3CC2CC2)[C@H]1O5 [Naltrexone (hydrochloride)] | 12.7 | 5.18 | 13.3 | 2.13 | 7.87
C=CCN1CC[C@]23c4c5ccc(O)c4O[C@H]2C(=O)CC[C@@]3(O)[C@H]1C5 [Naloxone (hydrochloride)] | 12.1 | -4.15 | 1.81 | 1.98 | 9.16
Cc1cccc([C@H](C)c2c[nH]cn2)c1C [Dexmedetomidine (hydrochloride)] | 3.34 | 6.43 | -24.1 | -7.14 | -16.9
CN1[C@@H]2C[C@@H](OC(=O)[C@H](CO)c3ccccc3)C[C@H]1[C@@H]1O[C@@H]12 [Scopolamine (hydrobromide)] | 4.44 | 2.53 | -2.69 | -4.87 | 2.89
COc1cc2c(cc1OC)C1CC(=O)C(CC(C)C)CN1CC2 (stereo not given) [Tetrabenazine] | 25.1 | 3.39 | 9.5 | -2.68 | -3.98
COc1cc([C@@H]2c3cc4c(cc3[C@H](O)[C@H]3COC(=O)[C@H]23)OCO4)cc(OC)c1OC [Podophyllotoxin] | 12.7 | -7.15 | -1.85 | 2.01 | 7.28
ClC1C(Cl)C(Cl)C(Cl)C(Cl)C1Cl (stereo not given) [γ-Lindane] | 7.5 | 11.9 | 1.64 | -7.56 | -16.7

Structure (SMILES) | difference in excitability [1] | difference in startle response [2] | difference in activity during first hour [3] | difference in habituation to acoustic stimuli [4] | difference [5]
CCOC(=O)c1cncn1[C@H](C)c1ccccc1 [Etomidate] | -7.08 | 15.9 | -22.2 | -6.98 | -19.2
NCC(CC(=O)O)c1ccc(Cl)cc1 (racemic) [(±)-Baclofen] | -0.88 | 5.35 | 13.9 | -0.192 | 6.84
CN(C)C(=O)Oc1ccc[n+](C)c1 [Pyridostigmine (bromide)] | -1.66 | -2.73 | -1.82 | 4.7 | 2.09
Nc1ccncc1 [4-Aminopyridine] | 5.12 | 6.44 | 9.5 | -2.32 | 10.7
O=[N+]([O-])O[C@H]1CO[C@H]2[C@@H]1OC[C@H]2O[N+](=O)[O-] [Isosorbide Dinitrate] | 5.95 | 10.4 | 2.6 | 1.13 | 5
CC(C)N(CCC(C(N)=O)(c1ccccc1)c1ccccn1)C(C)C (stereo not given) [Disopyramide] | 5.49 | -1.52 | 13.6 | 4.14 | 9.12
COc1cc2c(c(OC)c1OC)-c1ccc(OC)c(=O)cc1[C@@H](NC(C)=O)CC2 [Colchicine] | -4.48 | -0.112 | 1.93 | 2.9 | 4.29
CCN(C)C(=O)Oc1cccc([C@H](C)N(C)C)c1 [Rivastigmine (tartrate)] | 0.964 | 4.99 | -2.5 | -3.03 | 5.01
COc1ccc2c(c1)[C@]13CCCC[C@@H]1[C@H](C2)N(C)CC3 [Dextromethorphan (hydrobromide hydrate)] | 18.6 | 1.65 | -16 | -4.55 | -8.83
C=CCN1C[C@H](C(=O)N(CCCN(C)C)C(=O)NCC)C[C@@H]2c3cccc4[nH]cc(c34)C[C@H]21 [Cabergoline] | 13.2 | -8.8 | -4.41 | 5.57 | -3.78
CN1[C@@H]2CC[C@H]1C[C@@H](OC(=O)C(CO)c1ccccc1)C2 (stereo not given in full) [Atropine] | -7.7 | -5.16 | -10.3 | -0.323 | -1.56
CN(C)C(=O)Oc1cccc([N+](C)(C)C)c1 [Neostigmine (methyl sulfate)] | -10.3 | 0.754 | 11.2 | 5.23 | 17
O=C(O[C@H]1C[N+]2(CCCOc3ccccc3)CCC1CC2)C(O)(c1cccs1)c1cccs1 [Aclidinium (bromide)] | -0.582 | -8.56 | -5.04 | -1.38 | -3.58
C[C@]12CC[C@H](O)CC1=CC[C@@H]1[C@@H]2CC[C@]2(C)C(=O)CC[C@@H]12 [Dehydroepiandrosterone] | 19 | -2.18 | -15.8 | 1.51 | 6.05
O=P1(NCCCl)OCCCN1CCCl (stereo not given) [Ifosfamide] | 10 | -6.24 | -5.39 | 2.26 | 2.77
Nc1ncnc2c1ncn2CCOCP(=O)(O)O [Adefovir] | -0.414 | 3.47 | 19.5 | -0.786 | 6.79
C[N+]1(C)[C@@H]2C[C@@H](OC(=O)[C@H](CO)c3ccccc3)C[C@H]1[C@@H]1O[C@@H]12 [Methylscopolamine (bromide)] | -2.02 | 0.0162 | -10 | -2.49 | 0.657
N.N.[Cl][Pt][Cl] [Cisplatin] | -2.35 | -10 | -16.8 | -5.63 | -0.233
Cn1c(CCCC(=O)O)nc2cc(N(CCCl)CCCl)ccc21 [Bendamustine (hydrochloride)] | 1.71 | -1.73 | 2 | -3.41 | -1.37
CC[C@@H](C(N)=O)N1CCCC1=O [Levetiracetam] | 1.51 | 0.691 | 2.97 | 4.14 | 4.89
C[C@H](N)[C@H](O)c1ccc(O)c(O)c1 [Levonordefrin] | 2.43 | -2.28 | 3.36 | -5.57 | -0.226
CC1=C[C@]23C(=O)[C@@H](C=C(CO)[C@@H](O)[C@]2(O)[C@H]1O)[C@H]1[C@@H](C[C@H]3C)C1(C)C [Ingenol] | 8.75 | 2.54 | -2.63 | 4.35 | -0.622
N[C@@H]1C[C@H]1c1ccccc1 [Tranylcypromine (hydrochloride)] | -4.31 | -7.1 | -15.2 | -1.86 | 1.86
C#CCN(C)[C@H](C)Cc1ccccc1 [R-(-)-Deprenyl (hydrochloride)] | -5.66 | -0.482 | -5.84 | 6.14 | 1.17
N[C@@H](Cc1ccc(N(CCCl)CCCl)cc1)C(=O)O [Melphalan] | 10.9 | 1.5 | -4.46 | -1.58 | 7.41
